Bioassay records deposited in PubChem by National Center for Advancing Translational Sciences (NCATS).
Rows were chosen to be rich in hits. Some 2.1% of all compounds tested hit in one or more screens of this group.
FUS yeast rescue: qHTS for Suppressors of FUS Proteinopathy: Primary screen using FUS-linked yeast assay | S. cerevisiae FUS-expressing, growth rescue, OD600, 24 h | Potency, µM (highest dose often 76.6 µM), usual class: activators | 390,000 compounds, 0.24% hits | AID 1347120, 2019; note: nearly all actives have a fitted effect of over 55% in size
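Read-out: OD at 600 nm after 24hr at 30C, reporting rescue of FUS-induced yeast toxicity. Cells at OD 0.005 in galactose (2%) minimal medium; compounds tested in a dilution series; CP55940 titration from 92uM final as control.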
aSyn rescue: qHTS of alpha-syn Inhibitors; Yeast expressing alpha-synuclein, growth rescue, BacTiter-Glo, 24 h; Potency, µM (series often up to 46.1 µM), usual class: activators; 370,000 compounds, 0.14% hits; AID 652106, 2013; note: nearly all actives have a fitted effect of over 65% in size
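Galactose-induced alpha-syn yeast (OD600=0.02, raffinose-pregrown) + pinned cpd, 24 hr, 30 deg C; growth by BacTiter-Glo luminescence. Growth restoration scores as activation.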
TDP-43 yeast inh: qHTS of TDP-43 Inhibitors. TDP-43 expressing yeast growth rescue, BacTiter-Glo, 24 h. Potency, µM (titrated, usually from 46.1 µM), most hits filed as activators. 410,000 compounds, 1.8% hits. AID 652104, 2013; note: nearly all actives have a fitted effect of over 50% in size
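Growth rescue of TDP-43-toxic yeast measured as ATP luminescence (BacTiter-Glo). Cells grown to mid-log in raffinose, induced in galactose at OD600=0.02, exposed to compound 24 hr at 30 deg C.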
Abeta rescue: qHTS for compounds that reverse cellular toxicity of Amyloid beta (A-beta) peptide in yeast: Primary Screen | yeast expressing A-beta42, growth rescue, OD600, 48 h; response scale: 0% DMSO, 100% iron-clioquinol control | Potency, µM (doses to about 46.1 µM), hits mostly activators | 410,000 compounds, 0.063% hits | AID 1347071, 2019; note: nearly all actives have a fitted effect of over 55% in size
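Yeast A-beta toxicity model in growth medium with pinned compounds, 48 h at 30 C; growth read as absorbance at 600 nm. Normalized to FeCl3/clioquinol equimolar mix (positive) and DMSO (negative).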
Large screens that a line does not name were inactive. Calls come from the whole dose curve; as a rule, active = well fitted curve in the direction sought with a large enough effect; inconclusive = small, poorly fitted or top-dose-only effect, or another doubt; inactive = no such curve, though single readings can be large; an effect the other way counts as inactive or inconclusive.

CCCCC(c1nnnn1CC1CCCO1)N1CCN(c2cc(Cl)ccc2C)CC1 (configuration not stated)	TDP-43 yeast inh 18µM (no result: FUS yeast rescue)
O=C(COc1ccc2c3c(c(=O)oc2c1)CCC3)N1CCN(c2ccc(F)cc2)CC1	TDP-43 yeast inh 31.6µM
COc1ccc(-c2cnc(C)o2)cc1S(=O)(=O)Nc1ccc(C)c(N(C)C)c1	none (no result: aSyn rescue)
Cc1[nH]c2ccccc2c1C(c1ccccc1)c1ccc(Cl)s1 (configuration not stated)	TDP-43 yeast inh 35µM, Abeta rescue inconclusive (no result: aSyn rescue)
CC(C)[C@H](N)C(=O)N[C@H]1CCC2C3CC=C4C[C@@H](O)CC[C@]4(C)C3CC[C@@]21C (some centres not stated)	none
C=CCn1c(N)c(C(=O)Nc2ccc(C)c(C)c2)c2nc3ccccc3nc21	none
O=C1C(=Cc2cccc(Cl)c2)CCc2ccccc21	TDP-43 yeast inh 20µM
Cc1cc(C)c2c(CC(=O)Nc3nnc(CC(C)C)s3)coc2c1	none (no result: aSyn rescue)
COc1ccc([N+](=O)[O-])cc1NC(=O)C(C)OC(=O)Cc1ccc(OC)c(OC)c1 (configuration not stated)	TDP-43 yeast inh inconclusive (no result: FUS yeast rescue)
Cc1ccc(-c2noc(C3CCCN(C(=O)c4ccccc4Br)C3)n2)cc1 (configuration not stated)	TDP-43 yeast inh 13µM
COc1ccc(C)cc1NC(=O)CSCc1ccccc1C	TDP-43 yeast inh 13µM
CCOC(=O)c1c(NC(=O)c2ccc(S(=O)(=O)N(CCOC)CCOC)cc2)sc2c1CC(C)(C)NC2(C)C	none (no result: aSyn rescue)
CCOc1ccc(CCNC(=O)c2c(C)oc3ncn(CC(C)C)c(=O)c23)cc1	TDP-43 yeast inh 20µM (no result: aSyn rescue)
CC(C)(C)C(=O)Nc1cc(-c2cccc(Br)c2)nn1-c1ccccc1	TDP-43 yeast inh 22.4µM (no result: aSyn rescue)
CCCCNc1c(-c2ccc(SC(C)CC)cc2)nc2cnccn12 (configuration not stated)	FUS yeast rescue 10µM
Clc1cccc(-n2ncc3c(NC4CCCCCC4)ncnc32)c1	TDP-43 yeast inh 35µM (no result: aSyn rescue)
COc1ccc(Cn2nnnc2C(c2cc3cc(C)ccc3[nH]c2=O)N2CCOCC2)cc1 (configuration not stated)	none
Cc1cc(C)c(COc2ccc(/C=N/n3c(C)n[nH]c3=S)cc2)c(C)c1	TDP-43 yeast inh 20µM, Abeta rescue inconclusive
Cc1ccc(-c2nc3cc(C)c(Br)c(C)n3c2CC2CCCCC2)cc1	none
CC(C)(C)NC(=O)C(c1ccncc1)n1c(=O)c(-c2cc3ccccc3[nH]2)nc2ccccc21 (configuration not stated)	FUS yeast rescue inconclusive, aSyn rescue inconclusive
Oc1cc2cc(-c3csc(-c4ccc(F)cc4)n3)cc3c2n1CCC3	none (no result: FUS yeast rescue, TDP-43 yeast inh, Abeta rescue)
Cc1cccc(NC(=O)CN2C(=O)C(c3ccccc3)=NC23CCC(C)CC3)c1 (configuration not stated)	none (no result: aSyn rescue)
C=C(C)COc1ccc(-c2nc(N)ncc2-c2ccc(Br)cc2)c(O)c1	TDP-43 yeast inh 20µM
Cc1noc(C)c1COc1cccc(C(=O)Nc2ccc(C#N)cc2)c1	TDP-43 yeast inh 14.1µM
O=C(CSc1ccc(Cl)cc1)c1ccco1	none
CSc1nc2ccc(NS(=O)(=O)c3cccc(Cl)c3Cl)cc2s1	FUS yeast rescue inconclusive, TDP-43 yeast inh 32µM
COc1ccc2c(c1)C/C(=C\c1ccc(N(C)C)cc1)C2=O	none (no result: FUS yeast rescue, TDP-43 yeast inh, Abeta rescue)
CC(=O)Nc1nc(-c2ccc(Cl)cc2)nc(C)c1C(C)=O	TDP-43 yeast inh 35µM
CCSc1nnc2nc3[nH]c4c(C)cccc4c3nn12	none
CSc1nc(N)n2nc(C(C)(C)C)cc2n1	TDP-43 yeast inh 18µM
COC(=O)c1ccc(/C=C(\C#N)C(=O)NC(C)c2ccccc2)cc1 (configuration not stated)	aSyn rescue inconclusive, TDP-43 yeast inh 13µM
Cc1c(C(=O)NCc2cccc([N+](=O)[O-])c2)sc(=O)n1Cc1cccc(F)c1	TDP-43 yeast inh 18µM
CCOc1ccc(CCNC(=O)c2ccc(C)c(-n3cnc4cccnc43)c2)cc1	none (no result: aSyn rescue)
CCN(CC)S(=O)(=O)c1ccc(C(=O)NCCSc2c(-c3ccc(F)cc3)[nH]c3ccccc23)cc1	FUS yeast rescue inconclusive (no result: aSyn rescue)
Cc1ccsc1/C=N/NC(=O)CSCc1ccc(Cl)cc1	aSyn rescue inconclusive, TDP-43 yeast inh 14.1µM
Cc1nc(-c2cccc(NC(=O)c3ccc(Br)o3)c2)cs1	TDP-43 yeast inh 11µM
O=C(O)c1cc(-c2ccc(C(F)(F)F)cc2)nc2n[nH]c(-c3ccccc3)c12	none (no result: aSyn rescue)
COc1ccc(C)cc1NC(=O)CN(c1cc(C(F)(F)F)ccc1Cl)S(C)(=O)=O	none (no result: aSyn rescue)
Cc1cccc(-c2cc(NC(=O)C(C)(C)C)n(-c3ccccc3)n2)c1	TDP-43 yeast inh inconclusive (no result: aSyn rescue)
C#CCOCCOCCOCCNc1nc(N2CCN(C(=O)CCCCCCCCCCNC(=O)[C@H](CCCCN)n3cc(C)nn3)CC2)nc(N2CCN(C(=O)CCCCCCCCCCNC(=O)[C@H](CCCN=C(N)N)n3cc(C[C@@H](C)CC)nn3)CC2)n1	FUS yeast rescue inconclusive, TDP-43 yeast inh inconclusive
CCCC(=O)N1CCN(c2nc3c(OC)ccc(Cl)c3s2)CC1	TDP-43 yeast inh 20µM
CC(C)CS(=O)(=O)c1oc(-c2ccc(F)cc2)nc1S(=O)(=O)c1ccccc1	TDP-43 yeast inh 20µM (no result: aSyn rescue)
COc1ccc([N+](=O)[O-])cc1NC(=O)CSCc1ccc(Br)cc1	TDP-43 yeast inh 13µM
COc1ccccc1NC(=O)CN1C(=O)COc2ccc(C)cc21	TDP-43 yeast inh inconclusive
CCOC(=O)CC[C@@H]1CC[C@]2(CCCN(Cc3ccc(OC)cc3)C2)O1	none (no result: aSyn rescue, TDP-43 yeast inh, Abeta rescue)
CN(C)c1ccnc2sc(C(=O)NCc3ccccc3)c(N)c12	aSyn rescue 13µM, TDP-43 yeast inh inconclusive
COc1ccc(C(C)(NC(C)=O)c2nc(-c3cccnc3)cs2)cc1 (configuration not stated)	TDP-43 yeast inh inconclusive
CCC(NC(=O)CCc1c(C)c2cc3c(C)c(C)oc3cc2oc1=O)C(=O)N[C@@H](Cc1ccccc1)C(=O)O (some centres not stated)	FUS yeast rescue 28µM
CCOC(=O)c1nn(-c2ccc(C)cc2)cc1C(=O)c1ccccc1	TDP-43 yeast inh 12.6µM (no result: aSyn rescue)
O=C(O)C1CCN(c2c([N+](=O)[O-])cc(C(F)(F)F)cc2[N+](=O)[O-])CC1	TDP-43 yeast inh 20µM
CCCCn1c(SCC(=O)OCC)nc2c(sc(=S)n2-c2ccccc2OC)c1=O	TDP-43 yeast inh 12.6µM
CCN(CC)C(=O)CCCOc1ccc(Cl)cc1Cl	TDP-43 yeast inh 13µM
NC1=C(Br)C(=O)c2ncccc2C1=O	TDP-43 yeast inh 11µM (no result: FUS yeast rescue)
O=C(Nc1ccc(Cl)cn1)C1CCCN(c2ncnc3c2nc2n3CCCCC2)C1 (configuration not stated)	TDP-43 yeast inh inconclusive
c1ccc(Cc2ccc(OCCn3cncn3)cc2)cc1	TDP-43 yeast inh inconclusive
Cc1ccc(-n2c(CCC(=O)O)ccc2-c2cccs2)cc1Cl	Abeta rescue inconclusive (no result: aSyn rescue)
Oc1oc(-c2ccco2)nc1C=Nc1cccc(Cl)c1	none
